Screening results deposited in PubChem BioAssay by National Center for Advancing Translational Sciences (NCATS).
CHX counter = counter-screen hit for Shiga toxin inhibitors, cycloheximide; cell reporter, cycloheximide protein synthesis inhibition counterscreen; max response, %; 300,000 tested, 12% active; in the data active = max response mostly above about 13%, no sharp cut-off; inactive = mostly below about 14%; also: read at 38.3 µM for the half of the compounds with a filed dose; 0% is about no effect
Giardia FBPA inh = Giardia lamblia aldolase inhibition; purified Giardia FBPA; Potency, µM (highest dose often 59.6 µM), for the others: top-dose activity, negative = inhibition, most hits filed as inhibitors; 290,000 tested, 0.71% active; AID 2451; also: potency is read from the fitted curve at half-maximal effect; % is scaled to controls: 0 for no effect and ±100 for the full control effect; nearly all actives have a fitted effect of over 55% in size
Target sequence (A8B2U2 whole entry, looked up): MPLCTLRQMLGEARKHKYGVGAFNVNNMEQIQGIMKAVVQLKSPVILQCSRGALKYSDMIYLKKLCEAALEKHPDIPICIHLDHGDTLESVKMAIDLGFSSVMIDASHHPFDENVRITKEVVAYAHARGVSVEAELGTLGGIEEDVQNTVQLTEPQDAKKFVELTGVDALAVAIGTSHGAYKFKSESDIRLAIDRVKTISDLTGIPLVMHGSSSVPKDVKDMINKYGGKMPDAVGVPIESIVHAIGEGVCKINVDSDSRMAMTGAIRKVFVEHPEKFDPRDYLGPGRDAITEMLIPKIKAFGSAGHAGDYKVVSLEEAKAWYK
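Giardia FBPA (40 nM reagent) was preincubated 10 min at RT with compound (up to 57.5 uM final), then substrate plus GAPDH/TPI/NAD/arsenate coupling system with diaphorase/resazurin was added; resorufin fluorescence (525/598 nm) was read after 20 min.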
Shiga inhibitor = Shiga toxin inhibition | Vero cells, Shiga toxin protein synthesis inhibition reporter | 290,000 tested, 9.2% active | inhibition, % at 38.7 µM; in the data active = inhibition mostly above about 28%, no sharp cut-off; inactive = mostly below about 43%; also: 0% is about no effect
Pf growth 96h = P. falciparum growth inhibition at 96 hour, primary screen for plastid delayed-death inhibitors. 320,000 tested, 6.9% active. Potency, µM (highest dose often 28.7 µM), inactives show at the highest dose activity change, negative = inhibition, actives largely listed as inhibitors. P. falciparum luciferase reporter growth, 96 h; also: potency is read from the fitted curve at half-maximal effect; % is scaled to controls: 0 for no effect and ±100 for the full control effect
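Infected RBCs, 2% Hct / 0.05% parasitemia final; luciferase-reporter P. falciparum; cpd 96 h, 37 C, 5% CO2; luciferase detection reagent; luminescence.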
NS1 inh = inhibitors of influenza NS1 protein function. Potency, µM (highest dose often 46.1 µM), for inactives: at the highest dose activity, positive = more growth. 270,000 tested, 0.4% active; calls by dose curve; also: potency is read from the fitted curve at half-maximal effect; actives are rising curves; nearly all actives have a fitted effect of over 50% in size
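Read-out: OD600 growth recovery of NS1-expressing budding yeast. Cells grown overnight at 30C in -URA glucose medium, washed, resuspended and diluted 1:100 in 2% galactose assay medium, pH 6.0. Same strain lacking NS1 served as positive control.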
Pf growth 48h = P. falciparum growth inhibition at 48 hours (one generation) | 310,000 tested, 5.9% active | Potency, µM (top dose mostly 28.7 µM), without a hit: at the top dose activity change, negative = inhibition, usual class: inhibitors | P. falciparum luciferase growth in erythrocytes, 48 h; also: potency is read from the fitted curve at half-maximal effect; % is scaled to controls: 0 for no effect and ±100 for the full control effect
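In quantitative HTS format, infected erythrocytes bearing luciferase-reporter parasites were treated for a single generation at 37 C. Luminescence after adding detection reagent served as the growth measure.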
Active calls of the source: *; i = inactive; u = inconclusive; x = no result given; [ ] = another dose, or the depositor's remark. Only some compounds are listed: those with a hit (about 21% of all), similar ones and a draw of the others. Unless noted, calls follow the shape of the dose curve; as a rule, active = well fitted curve in the direction sought with a large enough effect; inconclusive = small, poorly fitted or top-dose-only effect, or another doubt; inactive = no such curve, though single readings can be large; an effect the other way counts as inactive or inconclusive.

SMILES	CHX counter	Giardia FBPA inh	Shiga inhibitor	Pf growth 96h	NS1 inh	Pf growth 48h
CN(C)c1ccc(C2N3CC4(C)CN2CC(C)(C3)C4O)cc1 (centres undefined)	-2.7	4.1%	-4.3	4.65µM*	-91.9%	x
CC(=O)c1ccc(OCC(O)Cn2nnc3ccccc32)cc1 (centres undefined)	38.7*	9.1%	68.9	32.0%	-6.8%	7.38µM*
O=C(CCCc1c[nH]c2ccccc12)Nc1ccc(S(=O)(=O)Nc2ncccn2)cc1	0.6	13.2%	-9.0	-0.7%	-0.5%	-0.2%
CCOc1ccc(-n2c(SCC(=O)NC)nnc2-c2ccco2)cc1	-2.0	9.1%	-8.1	30.6%	-2.1%	7.6%
COc1ccc(CNS(=O)(=O)c2ccc3c(c2)N(C(C)=O)CC(C)S3)cc1 (centres undefined)	0.2	x	-5.1	u	5.7%	-12.6%
O=C(CCC(=O)N/N=C/c1cc(Cl)cc(Cl)c1O)NCc1ccccc1	5.1	16.0%	6.9	21.0%	1.4%	24.2%
Clc1cccc(CN2CCCCCC2)c1Cl	-2.9	u	3.4	0.0%	-0.3%	-13.9%
CCn1c(SCc2ccc(F)cc2)nnc1-c1nn(-c2ccccc2)ccc1=O	-2.6	6.8%	-15.0	5.22µM*	1.4%	u
OCC[C@H]1C[C@H](O)[C@@H](O)[C@]2(CCCc3ccccc3O2)O1	x	x	x	52.8%	x	-21.1%
COc1ccc(C(CNC(=O)COc2cc(C)ccc2Cl)N2CCCCC2)cc1 (centres undefined)	x	x	x	6.0%	x	-19.3%
COc1ccc(C(c2nnnn2CC2CCCO2)N2CCN(c3ccc(F)cc3)CC2)cc1 (centres undefined)	-7.3	-9.0%	-10.8	8.28µM*	-11.1%	u
Cc1ccc(NC(=O)CC2S/C(=N/N=C3/NC(=O)CS3)NC2=O)cc1 (centres undefined)	-3.8	-3.8%	-2.0	2.3%	7.9%	15.8%
Cc1cccnc1NC(=O)Nc1cccs1	23.8	-2.3%	35.3	35.8%	-42.1%	x
CC[C@@]12C(=O)N(c3cccc(F)c3)C(=O)N1[C@H](c1ccc(F)cc1)[C@@H]1C(=O)N(C3CCCCC3)C(=O)[C@@H]12	-3.7	-4.6%	-5.5	u	0.8%	-24.8%
CC(C)c1nnc(NC(=O)c2ccc(N3C(=O)CCC3=O)cc2)s1	-1.5	-3.3%	0.4	0.0%	-9.7%	-28.8%
COc1cccc(CNS(=O)(=O)c2cc3c4c(c2)CCN4C(=O)CC3)c1	x	x	x	-0.5%	x	3.6%
CCOC(=O)c1cc2cc3ccccc3cc2[nH]1	54.1*	u	150.2*	i	-0.4%	i
Clc1ccc(-c2c[n+](Cc3ccc(Br)cc3)c3n2CCCCC3)cc1	5.1	6.7%	7.7	0.0586µM*	-0.6%	0.415µM*
O=C(NCc1ccc2c(c1)OCO2)c1ccc2c(c1)C(=O)N(Cc1cccnc1)C2=O	-1.4	12.0%	-5.9	u	2.0%	10.2%
COc1ccc(C(=O)N2CCC(NC(=O)C(Cc3ccccc3OC)NC(C)=O)CC2)cc1 (centres undefined)	-4.2	5.3%	9.5	19.0%	10.7%	-18.2%
CCN(CC)c1ccc(NC(=O)c2cccc(F)c2)c(C)c1	13.6	-2.3%	5.7	51.6%	-1.6%	7.4%
CC(SCc1ccccc1)C(=O)Nc1ccccc1Br (centres undefined)	42.3*	-6.0%	x	0.0%	-18.0%	-3.6%
CN(C)C1CCN(CCCOc2ccc(-c3ccc(C#N)cc3)cc2)C1 (centres undefined)	30.7*	3.3%	2.0	x	x	x
Cc1cc(NC(=O)c2noc3c2CCCC3)no1	22.4*	1.7%	30.5*	24.4%	-6.4%	67.5%
O=C(NCC1CCCCC1)c1ccc(F)c(S(=O)(=O)N2CCOCC2)c1	x	x	x	7.38µM*	x	u
CC(C)c1ccc(NC2CCCN(C(=O)CCn3cnnn3)C2)cc1 (centres undefined)	-4.7	x	-22.6	1.6%	2.9%	-2.0%
Cc1ccc2c(Cl)cc(Cl)c(OCC(=O)NC(=O)NCc3ccco3)c2n1	-3.3	-0.7%	10.0	u	-5.8%	2.33µM*
Cc1nc(SCCOc2ccc(F)cc2)c2ccccc2n1	24.7*	-2.3%	79.2*	-1.4%	x	49.4%
O=c1oc(Nc2cccc(F)c2)nc2ccccc12	18.0*	-2.9%	105.3*	96.5%	0.0%	154.2%
